# Reference: the supplement of paper PMC12282887
# ± gives the standard deviation of the averaged measurements.
# Key:
# Assay in all cases: promoter activity interaction Z-score (Lux/OD deviation from empty-vector control); higher = stronger promoter induction by the compound
# [1] = test system: E. coli BW25113 acrABp lux reporter
# In short: (§1)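 At 37°C, E. coli BW25113 reporter cultures in 40 µl LB Lennox in 384-well plates were read for OD600 and luminescence every 30 min for 12 h. Windows were 0–8 h for wild type and 1–9 h for deletion strains, and wells under 10% of the median growth value were removed. The score is the Z-transformed residual of growth-normalised luminescence against a control fit.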
# [2] = test system: E. coli BW25113 marRABp lux reporter
# In short: as §1
# [3] = test system: E. coli BW25113 micFp lux reporter
# In short: as §1
# [4] = test system: E. coli BW25113 ompFp lux reporter
# In short: as §1
# [5] = 12.9 µg/ml, genetic background: wild type
# [6] = 12.9 µg/ml, genetic background: ΔmarA
# [7] = 12.9 µg/ml, genetic background: Δrob
# [8] = 12.9 µg/ml, genetic background: ΔsoxS
# [9] = 25.8 µg/ml, genetic background: wild type
# [10] = 25.8 µg/ml, genetic background: ΔmarA
# [11] = 25.8 µg/ml, genetic background: Δrob
# [12] = 25.8 µg/ml, genetic background: ΔsoxS
# [13] = 51.6 µg/ml, genetic background: wild type
# [14] = 51.6 µg/ml, genetic background: ΔmarA
# [15] = 51.6 µg/ml, genetic background: Δrob
# [16] = 51.6 µg/ml, genetic background: ΔsoxS
# [17] = 103.1 µg/ml, genetic background: wild type
# [18] = 103.1 µg/ml, genetic background: ΔmarA
# [19] = 103.1 µg/ml, genetic background: Δrob
# [20] = 103.1 µg/ml, genetic background: ΔsoxS
structure (smiles),measurement,setting,value
CC(C)Cc1ccc(C(C)C(=O)O)cc1 (stereo unspecified) [Ibuprofen],promoter activity interaction Z-score,[1]; [5],0.434 ± 0.3
same,promoter activity interaction Z-score,[1]; [6],-0.569 ± 0.69
same,promoter activity interaction Z-score,[1]; [7],0.0303 ± 0.11
same,promoter activity interaction Z-score,[1]; [8],0.455 ± 0.63
same,promoter activity interaction Z-score,[1]; [9],0.485 ± 0.088
same,promoter activity interaction Z-score,[1]; [10],0.667 ± 0.1
same,promoter activity interaction Z-score,[1]; [11],-0.156 ± 0.0041
same,promoter activity interaction Z-score,[1]; [12],-0.0442 ± 0.022
same,promoter activity interaction Z-score,[1]; [13],0.366 ± 0.24
same,promoter activity interaction Z-score,[1]; [14],-0.62 ± 0.53
same,promoter activity interaction Z-score,[1]; [15],0.236 ± 0.13
same,promoter activity interaction Z-score,[1]; [16],0.0533 ± 0.45
same,promoter activity interaction Z-score,[1]; [17],0.11 ± 0.073
same,promoter activity interaction Z-score,[1]; [18],2.18 ± 0.32
same,promoter activity interaction Z-score,[1]; [19],-0.393 ± 0.093
same,promoter activity interaction Z-score,[1]; [20],-0.205 ± 0.13
same,promoter activity interaction Z-score,[2]; [5],0.196 ± 0.28
same,promoter activity interaction Z-score,[2]; [6],0.232 ± 0.58
same,promoter activity interaction Z-score,[2]; [7],0.124 ± 0.06
same,promoter activity interaction Z-score,[2]; [8],0.193 ± 0.14
same,promoter activity interaction Z-score,[2]; [9],0.212 ± 0.12
same,promoter activity interaction Z-score,[2]; [10],0.172 ± 0.49
same,promoter activity interaction Z-score,[2]; [11],0.0582 ± 0.32
same,promoter activity interaction Z-score,[2]; [12],0.0302 ± 0.03
same,promoter activity interaction Z-score,[2]; [13],0.119 ± 0.036
same,promoter activity interaction Z-score,[2]; [14],-0.396 ± 0.089
same,promoter activity interaction Z-score,[2]; [15],0.159 ± 0.17
same,promoter activity interaction Z-score,[2]; [16],-0.0798 ± 0.073
same,promoter activity interaction Z-score,[2]; [17],-0.239 ± 0.093
same,promoter activity interaction Z-score,[2]; [18],0.541 ± 0.8
same,promoter activity interaction Z-score,[2]; [19],0.0177 ± 0.01
same,promoter activity interaction Z-score,[2]; [20],-0.0508 ± 0.43
same,promoter activity interaction Z-score,[3]; [5],0.145 ± 0.18
same,promoter activity interaction Z-score,[3]; [6],-0.00146 ± 0.055
same,promoter activity interaction Z-score,[3]; [7],-0.209 ± 0.0032
same,promoter activity interaction Z-score,[3]; [8],0.214 ± 0.16
same,promoter activity interaction Z-score,[3]; [9],0.384 ± 0.26
same,promoter activity interaction Z-score,[3]; [10],0.0835 ± 0.1
same,promoter activity interaction Z-score,[3]; [11],-0.0551 ± 0.11
same,promoter activity interaction Z-score,[3]; [12],0.0794 ± 0.022
same,promoter activity interaction Z-score,[3]; [13],-0.0155 ± 0.081
same,promoter activity interaction Z-score,[3]; [14],0.0304 ± 0.18
same,promoter activity interaction Z-score,[3]; [15],-0.00979 ± 0.056
same,promoter activity interaction Z-score,[3]; [16],0.259 ± 0.28
same,promoter activity interaction Z-score,[3]; [17],0.239 ± 0.31
same,promoter activity interaction Z-score,[3]; [18],-0.0514 ± 0.092
same,promoter activity interaction Z-score,[3]; [19],-0.0741 ± 0.16
same,promoter activity interaction Z-score,[3]; [20],0.193 ± 0.12
same,promoter activity interaction Z-score,[4]; [5],0.335 ± 0.31
same,promoter activity interaction Z-score,[4]; [6],0.335 ± 0.075
same,promoter activity interaction Z-score,[4]; [7],-0.132 ± 0.56
same,promoter activity interaction Z-score,[4]; [8],0.513 ± 0.44
same,promoter activity interaction Z-score,[4]; [9],0.726 ± 0.49
same,promoter activity interaction Z-score,[4]; [10],1.13 ± 1.1
same,promoter activity interaction Z-score,[4]; [11],0.704 ± 0.75
same,promoter activity interaction Z-score,[4]; [12],-0.184 ± 0.45
